For assay [1], the system named is Falciformispora senegalensis CBS197.79. Put plainly: growth relative to untreated control; higher = less inhibition, active = 20 or less. An outline of the steps:
(§1)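 For each test, a hyphal fragment suspension of M. mycetomatis MM55 or F. senegalensis CBS197.79 was prepared in colourless RPMI 1640 with L-glutamine and MOPS at 68–72% transmission at 660 nm. Exposure to compound at 100 or 25 µM ran for 7 days at 37 °C in 96-well plates, followed by viability reading with MTS (2 h, 490 nm) or resazurin (600 nm). Growth corresponds to metabolic activity relative to the untreated growth control after correction of both with a blank of medium and dye.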

In assay [2] the test system is Madurella mycetomatis MM55. The description is as above. In short, it runs like this: as §1

Unmarked numbers belong to inactive results.

For the molecule `O=C(NC(=O)c1c(F)cccc1F)Nc1ccc(Cl)c(Oc2ncc(C(F)(F)F)cc2Cl)c1`, the growth in assay [1] (25 µM) is 93%; in assay [1] (100 µM), 84%.

With `CC(C)Nc1cc2c(cn1)nc(Nc1cc(Cl)cc(C(F)(F)F)c1)n2C1CCNC1` (centres undefined), the growth was 66.7% in assay [1] (25 µM) and 28.6% in assay [1] (100 µM).

Consider `CC1(C)C(C=C(Cl)Cl)C1C(=O)OCc1cccc(Oc2ccccc2)c1` (centres undefined), for which the growth in assay [1] (25 µM) is 70.4%; in assay [1] (100 µM) it was 98.3%.

Turning to `O=C(NC(=O)c1ccccc1Cl)Nc1ccc(OC(F)(F)F)cc1`, the growth is 84.1% in assay [1] (25 µM), 76.1% in assay [1] (100 µM), 106% in assay [2] (25 µM) and 112% in assay [2] (100 µM).

Turning to `CN(C)[C@@H]1C(=O)C(C(N)=O)=C(O)[C@@]2(O)C(O)=C3C(=O)c4c(O)cccc4[C@@](C)(O)[C@H]3C[C@@H]12`, the growth in assay [1] (25 µM) is 99.7%; in assay [1] (100 µM), 94.1%.

Regarding `CNC(=O)Oc1cccc2c1OC(C)(C)O2`, the growth was 86.8% in assay [1] (25 µM), 96% in assay [1] (100 µM), 95.6% in assay [2] (25 µM) and 129% in assay [2] (100 µM).

For the molecule `COc1ccc(CCN2CCC(Nc3nc4ccccc4n3Cc3ccc(F)cc3)CC2)cc1`, the growth in assay [1] (25 µM) was 12.9% (active); in assay [1] (100 µM), 15% (active); in assay [2] (25 µM), 3.51% (active); in assay [2] (100 µM), 4.43% (active).

Regarding `CC1(C)C(/C=C(\Cl)c2ccc(Cl)cc2)C1C(=O)OC(C#N)c1ccc(F)c(Oc2ccccc2)c1` (centres undefined), the growth was 74.8% in assay [1] (25 µM), 93.3% in assay [1] (100 µM), 119% in assay [2] (25 µM) and 119% in assay [2] (100 µM).

For `CC[C@@H](C(=O)[C@@H](C)[C@@H](O)[C@H](C)[C@@H]1O[C@@H]([C@@H](CC)C(=O)O)CC[C@@H]1C)[C@H]1O[C@]2(C=C[C@@H](O)[C@]3(CC[C@@](C)([C@H]4CC[C@](O)(CC)[C@H](C)O4)O3)O2)[C@H](C)C[C@@H]1C`, the growth in assay [1] (25 µM) and in assay [1] (100 µM) was 102% throughout.

Regarding `CC(F)c1ncnc(NCCc2ccc(OC(F)(F)F)cc2)c1Cl` (centres undefined), the growth in assay [1] (25 µM) was 90.5%; in assay [1] (100 µM), 82.9%; in assay [2] (25 µM), 11% (active); in assay [2] (100 µM) it was 10.1% (active).

On to `CCc1nn(C)c(C(=O)NCc2ccc(Oc3ccc(C)cc3)cc2)c1Cl`, for which the growth is 98.1% in assay [1] (25 µM) and 79.9% in assay [1] (100 µM).

Consider `N#Cc1nn(-c2c(Cl)cc(C(F)(F)F)cc2Cl)c(NCc2ccccn2)c1SC(F)F`, for which the growth in assay [1] (25 µM) is 85.6%; in assay [1] (100 µM) it was 101%.

Regarding `NCCc1cn(S(=O)(=O)c2c(Cl)nc3sccn23)c2ccccc12`, the growth in assay [1] (25 µM) is 13.2% (active); in assay [1] (100 µM), 11.5% (active).

`CC(C)(C#N)NC(=O)c1cc(Cl)cc(Cl)c1NC(=O)c1cc(Cl)nn1-c1ncccc1Cl`: the growth is 94.4% in assay [1] (25 µM), 94.6% in assay [1] (100 µM), 104% in assay [2] (25 µM) and 116% in assay [2] (100 µM).

For `CC(C)(C)Nc1cc2c(cn1)nc(Nc1cc(Cl)cc(C(F)(F)F)c1)n2C1CCNC1` (centres undefined), the growth is 15.1% (active) in assay [1] (25 µM), 14.1% (active) in assay [1] (100 µM), 8.45% (active) in assay [2] (25 µM) and 7.09% (active) in assay [2] (100 µM).

Take `O=[N+]([O-])/N=C1\NCCN1Cc1ccc(Cl)nc1`: the growth in assay [1] (25 µM) is 90.2%; in assay [1] (100 µM), 86.5%.

As for `N#CCNC(=O)c1cnccc1C(F)(F)F`, the growth in assay [1] (25 µM) was 85.9%; in assay [1] (100 µM), 87.5%.

Take `Cc1sc2c(c1C)C(c1ccc(Cl)cc1)=N[C@@H](CC(=O)OC(C)(C)C)c1nnc(C)n1-2`: the growth in assay [1] (25 µM) was 101%; in assay [1] (100 µM), 97.4%.

On to `CN1COCN(Cc2cnc(Cl)s2)/C1=N/[N+](=O)[O-]`, for which the growth was 93% in assay [1] (25 µM), 86.8% in assay [1] (100 µM), 87.9% in assay [2] (25 µM) and 126% in assay [2] (100 µM).

With `C[C@@H]1C[C@@H]([C@H](O)CC2CC(=O)NC(=O)C2)C(=O)[C@@H](C)C1`, the growth in assay [1] (25 µM) and in assay [1] (100 µM) was 101% in each case.

Take `N#Cc1nn(-c2c(Cl)cc(C(F)(F)F)cc2Cl)c(N)c1S(=O)C(F)(F)F` (centres undefined): the figures for the growth in assay [1] (25 µM) and in assay [1] (100 µM) were 92.1% and 88.4%, respectively.

As to `CC[C@@H]1CCC[C@H](O[C@H]2CC[C@H](N(C)C)[C@@H](C)O2)[C@@H](C)C(=O)C2=C[C@@H]3[C@@H](C=C(C)[C@@H]4C[C@@H](O[C@@H]5O[C@@H](C)[C@H](OC)[C@@H](OC)[C@H]5OC)C[C@@H]34)[C@@H]2CC(=O)O1.CC[C@@H]1CCC[C@H](O[C@H]2CC[C@H](N(C)C)[C@@H](C)O2)[C@@H](C)C(=O)C2=C[C@@H]3[C@@H](C=C[C@@H]4C[C@@H](O[C@@H]5O[C@@H](C)[C@H](OC)[C@@H](OC)[C@H]5OC)C[C@@H]34)[C@@H]2CC(=O)O1`, the growth in assay [1] (25 µM) was 78.1%; in assay [1] (100 µM), 93.3%.

On to `COc1cc(/C=N/c2c(SC(F)(F)F)c(C#N)nn2-c2c(Cl)cc(C(F)(F)F)cc2Cl)ccc1O`, for which the growth in assay [1] (25 µM) is 84.8%; in assay [1] (100 µM), 90.9%; in assay [2] (25 µM), 21%; in assay [2] (100 µM) it was 53.9%.

The values are drawn from the supplement of paper PMC11172423.
